# Measurements: PubChem BioAssay (EPA / NIEHS)
# Inconclusive results are not listed. Activity calls are given as the source filed them. Rule for the calls, unless noted: active = hit-call score of the fitted dose curve at least 0.9, where 1 is the maximum; inactive = score below 0.9.
# Read-out: Cytochrome P450 2B6 (Homo sapiens) (UniProt P20813)
# Assay: CLD_CYP2B6_48hr: CellzDirect (CLD) Gene Expression Assay for xenobiotic metabolism (CYP2B6) at 48 hours (AID 2283699; active = hit-call score of the fitted dose curve at least 0.9, where 1 is the maximum;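 note: actives raise transcript level above DMSO so potency reflects induction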)
# How it was run: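 Primary human hepatocytes dosed daily for two days over multiple concentrations, 0.2% DMSO vehicle; CYP2B6 mRNA quantified at 48 h by qNPA chemiluminescence. Induction fitted as gain of signal versus DMSO; cytotoxicity annotated by morphology.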
SMILES,AC50,outcome
CCNc1nc(Cl)nc(NC(C)(C)C#N)n1,3.45 µM (active),
CCOP(=O)(NC(C)C)Oc1ccc(SC)c(C)c1 (centres undefined),10.7 µM (active),
O=C(O)c1cc(Oc2ccc(C(F)(F)F)cc2Cl)ccc1[N+](=O)[O-],,inactive
C[N+]1(C)CCCCC1,,inactive
CCOP(=S)(OCC)OC(Cl)C(Cl)(Cl)Cl (centres undefined),0.0135 µM (active),
COc1cc(OC)nc(Sc2cccc(Cl)c2C(=O)O)n1,,inactive
CCOP(=S)(Oc1cnc(C(C)(C)C)nc1)OC(C)C (centres undefined),0.427 µM (active),
CCOP(=S)(OCC)Oc1cc(C)nc(C(C)C)n1,1.89 µM (active),
COc1ccc(C(=CC(=O)N2CCOCC2)c2ccc(Cl)cc2)cc1OC,3.59 µM (active),
CCC(=O)Nc1ccc(Cl)c(Cl)c1,0.92 µM (active),
CCCCOC(=O)c1ccccc1C(=O)O,,inactive
Cc1cc(C2CC2)nc(Nc2ccccc2)n1,1.09 µM (active),
C=C(C)[C@H]1Cc2c(ccc3c2O[C@@H]2COc4cc(OC)c(OC)cc4[C@@H]2C3=O)O1,,inactive
CNc1cnn(-c2cccc(C(F)(F)F)c2)c(=O)c1Cl,3.19 µM (active),
COc1cccc(C(=O)NN(C(=O)c2cc(C)cc(C)c2)C(C)(C)C)c1C,,inactive
CSc1nnc(C(C)(C)C)c(=O)n1N,20 µM (active),
CCOP(=S)(OCC)Oc1ccc([N+](=O)[O-])cc1,1.13 µM (active),
C[Si](Cn1cncn1)(c1ccc(F)cc1)c1ccc(F)cc1,0.051 µM (active),

# Read-out: Cytochrome P450 2C9 (Homo sapiens) (UniProt P11712)
# Assay: CLD_CYP2C9_48hr: CellzDirect (CLD) Gene Expression Assay for xenobiotic metabolism (CYP2C9) at 48 hours (AID 2283701)
# How it was run: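 Primary human hepatocytes (two donor preparations) dosed daily for two days with test chemicals, 0.2% DMSO vehicle; harvested at 48 h. mRNA induction quantified by qNPA chemiluminescence, fitted for gain of signal against DMSO baseline; cytotoxicity annotated from phase-contrast morphology.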
row,SMILES,outcome
1,CCc1cccc(CC)c1N(COC)C(=O)CCl,inactive
2,CCOP(=S)(OCC)Oc1ccc2c(C)c(Cl)c(=O)oc2c1,inactive
3,COP(=O)(OC)SCn1c(=O)oc2cc(Cl)cnc21,inactive
4,CON=C(C(=O)OC)c1ccccc1CON=C(C)c1cccc(C(F)(F)F)c1,inactive
5,CCOP(=O)(NC(C)C)Oc1ccc(SC)c(C)c1 (centres undefined),inactive
6,CNC(=O)ON=C(SC)C(=O)N(C)C,inactive
7,CCc1cccc(C)c1N(C(=O)CCl)C(C)COC (centres undefined),inactive
8,O=c1ccc(=O)[nH][nH]1,inactive
9,CN1COCN(Cc2cnc(Cl)s2)C1=N[N+](=O)[O-],inactive
10,CCOP(=S)(OCC)OC(Cl)C(Cl)(Cl)Cl (centres undefined),inactive
11,CN(C)C(=O)Nc1cccc(C(F)(F)F)c1,inactive
12,COc1cc(OC)nc(Sc2cccc(Cl)c2C(=O)O)n1,inactive
13,CCOP(=S)(Oc1cnc(C(C)(C)C)nc1)OC(C)C (centres undefined),inactive
14,CCCCOC(=O)[C@@H](C)Oc1ccc(Oc2ccc(C#N)cc2F)cc1,inactive
15,CCC(=NOC/C=C/Cl)C1=C(O)CC(C2CCOCC2)CC1=O (centres undefined),inactive
16,CC(=NC#N)N(C)Cc1ccc(Cl)nc1,inactive
17,COc1ccc(C(=CC(=O)N2CCOCC2)c2ccc(Cl)cc2)cc1OC,inactive
18,CC(C)N(C(=O)SCC(Cl)=C(Cl)Cl)C(C)C,inactive
19,Cc1cc(C2CC2)nc(Nc2ccccc2)n1,inactive
20,CCCSP(=O)(OCC)Oc1ccc(Br)cc1Cl (centres undefined),inactive
21,CNc1cnn(-c2cccc(C(F)(F)F)c2)c(=O)c1Cl,inactive
22,CC(C)=CC1C(C(=O)OCN2C(=O)C3=C(CCCC3)C2=O)C1(C)C (centres undefined),inactive
23,CCOP(=O)(OCC)Oc1cc(C)nc(C(C)C)n1,inactive
24,C#CC(C)(C)NC(=O)c1cc(Cl)cc(Cl)c1,inactive
25,COc1cccc(C(=O)NN(C(=O)c2cc(C)cc(C)c2)C(C)(C)C)c1C,inactive
26,CSc1nnc(C(C)(C)C)c(=O)n1N,inactive
